Test results as given in PubChem BioAssay (NCATS).
Results filed as inconclusive are left out. Calls of active or inactive are those of the source. The call rests on the fitted dose curve; in most records, active means well fitted curve in the direction sought with a large enough effect; inconclusive means small, poorly fitted or top-dose-only effect, or another doubt; inactive means no such curve, though single readings can be large; an effect the other way counts as inactive or inconclusive.

What was measured:
[1] = tested on: Zika virus NS2B-NS3 protease (linked construct); assay: Primary screen NINDS Rhodamine qHTS for Zika virus inhibitors (AID 1347160); further: nearly all actives have a fitted effect of over 55% in size; further: potency means the concentration at half of the fitted maximal effect
Method in brief: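 In 10 mM Tris-HCl pH 8.0 containing 0.01% Tween 20, linked NS2B-NS3 protease (25 nM final) is exposed to test compounds for 15 min. Cleavage of 1.5 microM Rhodamine110 substrate is tracked by fluorescence over 15 min.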

[2] = molecular target: Calcium and integrin-binding protein 1 (Homo sapiens) (UniProt Q99828); assay: Primary qHTS for Identification of Calcium Integrin Binding Protein 1 (CIB1) Competitor (AID 1508620);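 further: GST tagged CIB1 binding a fluorescein labelled alphaIIb integrin peptide tracer; top concentration of the series differs between compounds; on the % scale 0 is the no-effect control and ±100 the full control effect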
Method in brief: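 Fluorescence polarization competition: GST-tagged CIB1 (1 uM final) preincubated with compound 15 min at room temperature, then FITC-labelled alphaIIb peptide (100 nM final) added. After 15 min at room temperature, polarization read at Ex 480/Em 540.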

[3] = molecular target: Glutathione peroxidase 1 (Homo sapiens) (UniProt P07203); assay: Primary qHTS Assay for Inhibitors of Recombinant Selenoprotein Glutathione Peroxidase 1 (GPX1) (AID 1845191); further: nearly all actives have a fitted effect of over 65% in size
Method in brief: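 GR-coupled assay: compounds preincubated 30 min at room temperature with GPX1, then reaction started with CHP; final 10 nM GPX1, 1 mM GSH, 0.5 mM CHP, 0.5 mM NADPH, 100 nM GR, 0.01% BSA, pH 7.5 Tris buffer. NADPH fluorescence (340/450 nm) read at 0 and 15 min.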

[4] = molecular target: Luciferin 4-monooxygenase (Photinus pyralis) (UniProt P08659); assay: Primary firefly luciferase (FLuc) qHTS assay for identification of artifact compounds. (AID 1845220); details: outcome: dose series up to 54.1 µM unless noted; further: nearly all actives have a fitted effect of over 60% in size
Method in brief: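 Enzymatic FLuc inhibition assay: compounds pre-exposed to luciferin/ATP (10 uM each) for 15 min, then purified P. pyralis enzyme at 10 nM added. Read-out: luminescence at 5 min.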

[5] = Primary fluorescence-based thiol-reactive (MSTI) qHTS assay for identification of artifact compounds. (AID 1845221); further: nearly all actives have a fitted effect of over 65% in size; further: potency means the concentration at half of the fitted maximal effect
Method in brief: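 Compounds were incubated 1 h at room temperature in the dark with the MSTI probe (4 uM) in PBS pH 7.4, 2% DMSO. Signals were normalized between Acetyl-MSTI and MSTI.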

[6] = tested on: Nanoluciferase (engineered Oplophorus gracilirostris luciferase); assay: Primary Nanoluciferase (NLuc) qHTS assay for identification of artifact compounds. (AID 1845222);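 further: NLuc secreted into diluted conditioned medium of S16 cells; 0% = DMSO and -100% = no enzyme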
Method in brief: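 S16 cell supernatant NLuc, 1:55; cpds qHTS; 15 min RT dark; Nano-Glo substrate 1:100, 5 min; luminescence; Hill fit of % inhibition.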

[7] = Primary redox qHTS assay for identification of artifact compounds. (AID 1845223);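 further: 0% = DMSO and 100% = reference compound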
Method in brief: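 Amplex Red (25 uM) and HRP (250 mU/mL) in HBSS, with compounds for 15 min, then 250 uM DTT for 30 min, room temperature, dark. Fluorescence 525/598 nm read; normalized to DMSO and 10 uM DA3003; Hill fit.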

CRL-7250 = normal cell line; assay: Cytotoxic Profiling of Annotated Libraries Using Quantitative High-Throughput Screening (AID 1296008); details: Five cell lines viability, CellTiter-Glo ATP luminescence, 48-72 h; max response: active compounds read low; further: nearly all actives have a fitted effect of over 60% in size; further: potency means the concentration at half of the fitted maximal effect; on max response: on the % scale 0 is the no-effect control and ±100 the full control effect
Method in brief: (§1)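 Cells exposed to compounds for 48 or 72 hr at 37 degrees Celsius. Viability read as ATP-coupled luminescence with CellTiter-Glo after 10 min at room temperature.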

KB-3-1 = assay: as above; details: Five cell lines viability, CellTiter-Glo ATP luminescence, 48-72 h; max response: active compounds read low
Method in brief: as §1

C33A = assay: Primary qHTS to identify gynecologic anti-cancer compounds using libraries of approved drugs and bioactive compounds (AID 1345084); details: Gynecologic cancer cell panel viability, ATPlite luminescence, 48 h; series mostly up to 57.5 µM; further: nearly all actives have a fitted effect of over 55% in size; further: potency means the concentration at half of the fitted maximal effect
Method in brief: (§2)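 Luminescence from the ATPlite ATP-monitoring reagent indicates viable cell number; lower signal means cytotoxicity. Cells received compound 16 h after seeding and were exposed for 48 h across five concentrations.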

CASKI = assay: as above; details: Gynecologic cancer cell panel viability, ATPlite luminescence, 48 h; series mostly up to 57.5 µM
Method in brief: as §2

Es-2 = assay: as above; details: Gynecologic cancer cell panel viability, ATPlite luminescence, 48 h; series mostly up to 57.5 µM
Method in brief: as §2

Hek293T = assay: as above; details: Gynecologic cancer cell panel viability, ATPlite luminescence, 48 h, control line for the selectivity index; series mostly up to 57.5 µM
Method in brief: as §2

JEG-3 = assay: as above; details: Gynecologic cancer cell panel viability, ATPlite luminescence, 48 h; series mostly up to 57.5 µM
Method in brief: as §2

OV90 = assay: as above; details: Gynecologic cancer cell panel viability, ATPlite luminescence, 48 h; series mostly up to 57.5 µM
Method in brief: as §2

PA-1 = assay: as above; details: Gynecologic cancer cell panel viability, ATPlite luminescence, 48 h; series mostly up to 57.5 µM
Method in brief: as §2

Tov-21-G = assay: as above; details: Gynecologic cancer cell panel viability, ATPlite luminescence, 48 h; series mostly up to 57.5 µM
Method in brief: as §2

Tov112D = assay: as above; details: Gynecologic cancer cell panel viability, ATPlite luminescence, 48 h; series mostly up to 57.5 µM
Method in brief: as §2

CAOV3 = assay: as above; details: Gynecologic cancer cell panel viability, ATPlite luminescence, 48 h; series mostly up to 57.5 µM
Method in brief: as §2

[8] = molecular target: Phospholipid hydroperoxide glutathione peroxidase GPX4 (Homo sapiens) (UniProt P36969); assay: Primary qHTS Assay for Inhibitors of Recombinant Selenoprotein Glutathione Peroxidase 4 (GPX4) (AID 1845192); further: on the % scale 0 is the no-effect control and ±100 the full control effect; nearly all actives have a fitted effect of over 65% in size
Method in brief: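 GR-coupled assay: recombinant GPX4 preincubated 30 min with compound at room temperature; final 200 nM GPX4, 1 mM GSH, 0.5 mM cumene hydroperoxide, 0.5 mM NADPH, 100 nM GR, 0.01% BSA, pH 7.5 Tris. NADPH fluorescence (340/450 nm) read at 0 and 15 min.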

Glutathione peroxidase 1 (Homo sapiens), sequence (P07203 whole entry, looked up): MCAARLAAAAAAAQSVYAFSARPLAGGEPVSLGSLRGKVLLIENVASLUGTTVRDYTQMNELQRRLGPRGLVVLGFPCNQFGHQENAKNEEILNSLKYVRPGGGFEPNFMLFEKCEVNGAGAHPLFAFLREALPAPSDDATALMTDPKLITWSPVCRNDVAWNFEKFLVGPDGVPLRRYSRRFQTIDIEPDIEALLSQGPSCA
Phospholipid hydroperoxide glutathione peroxidase GPX4 (Homo sapiens), sequence (P36969 whole entry, looked up): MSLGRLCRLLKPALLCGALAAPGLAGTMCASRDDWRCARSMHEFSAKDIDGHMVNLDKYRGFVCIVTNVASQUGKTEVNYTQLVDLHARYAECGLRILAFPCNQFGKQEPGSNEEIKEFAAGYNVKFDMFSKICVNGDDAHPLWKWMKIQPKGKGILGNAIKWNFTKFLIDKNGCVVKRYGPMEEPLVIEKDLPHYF
Calcium and integrin-binding protein 1 (Homo sapiens), sequence (Q99828 whole entry, looked up): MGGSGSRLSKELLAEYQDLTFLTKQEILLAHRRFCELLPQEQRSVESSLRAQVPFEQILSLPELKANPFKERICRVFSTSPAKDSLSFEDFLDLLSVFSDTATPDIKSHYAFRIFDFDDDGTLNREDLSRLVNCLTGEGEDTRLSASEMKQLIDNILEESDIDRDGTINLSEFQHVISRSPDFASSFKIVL

CC(=O)NCCCOc1ccc(C(=O)N2CCC(N3C(=O)CCc4ccccc43)CC2)cc1
inactive: Potency [1] | Potency [2] | Potency [3] | outcome [4] | Potency [5] | Potency [6] | Potency [7] | max response (CRL-7250) 0.176% | max response (KB-3-1) 5.83% | Potency (C33A) | Potency (CASKI) | Potency (Es-2) | Potency (Hek293T) | Potency (JEG-3) | Potency (OV90) | Potency (PA-1) | Potency (Tov-21-G) | Potency (Tov112D)

C[C@H]1CCC[C@H](O)CCC/C=C/c2cc(O)cc(O)c2C(=O)O1
inactive: Potency [1] | Potency [2] | Potency [3] | outcome [4] | Potency [5] | Potency [6] | Potency [7] | outcome (CRL-7250) | Potency (C33A) | Potency (CAOV3) | Potency (CASKI) | Potency (Es-2) | Potency (Hek293T) | Potency (JEG-3) | Potency (OV90) | Potency (PA-1) | Potency (Tov-21-G) | Potency (Tov112D)

O=C1CN=C(c2cccc(Br)c2)c2oc3ccccc3c2N1
inactive: Potency [1] | Potency [2] | Potency [3] | Potency [8] | outcome [4] | Potency [5] | Potency [6] | Potency [7] | outcome (CRL-7250) | Potency (C33A) | Potency (CAOV3) | Potency (CASKI) | Potency (Es-2) | Potency (OV90) | Potency (Tov-21-G)

CC(=O)O[C@H]1C[C@@H](C)O[C@H]2O[C@@H]3CC4CC[C@@H]5C(CC[C@]6(C)[C@@H](C7=CC(=O)OC7)CC[C@]56O)[C@@]4(C=O)C[C@H]3O[C@]21O (some centres undefined)
inactive: Potency [1] | Potency [2] | Potency [3] | Potency [8] | outcome [4] | Potency [5] | Potency [6]
active: Potency (CRL-7250) 43.2 nM | Potency (KB-3-1) 68.5 nM | Potency (C33A) 100 nM | Potency (CAOV3) 282 nM | Potency (CASKI) 562 nM | Potency (Es-2) 126 nM | Potency (Hek293T) 158 nM | Potency (OV90) 562 nM | Potency (PA-1) 126 nM | Potency (Tov-21-G) 100 nM | Potency (Tov112D) 100 nM

O=C(N[C@H]1CN2CCC1CC2)c1cc2cccc(Cl)c2s1
inactive: Potency [1] | Potency [2] | Potency [3] | Potency [8] | outcome [4] | Potency [5] | Potency [6] | Potency [7] | max response (CRL-7250) -12.3% | max response (KB-3-1) 2.28% | Potency (C33A) | Potency (CASKI) | Potency (Es-2) | Potency (Hek293T) | Potency (JEG-3) | Potency (OV90) | Potency (PA-1) | Potency (Tov-21-G) | Potency (Tov112D)

CC/C=C/C=C/C1(C)OC(OC)=C(C(=O)C2C(C)C(=O)c3cc(OC)c(O)c(O)c3C2(C)O)C1=O (centres undefined)
active: Potency [1] 10000 nM | Potency [5] 1300 nM
inactive: Potency [2] | Potency [3] | Potency [8] | outcome [4] inactive [at 25.7 µM] | Potency [6] | Potency [7] | max response (CRL-7250) -16.8% | Potency (C33A) | Potency (CAOV3) | Potency (CASKI) | Potency (Hek293T) | Potency (JEG-3) | Potency (OV90) | Potency (Tov112D)
